Records with an inconclusive call do not appear. Unmarked numbers belong to inactive results. The source made the active and inactive calls. Unless noted, calls follow the shape of the dose curve; as a rule, active = well fitted curve in the direction sought with a large enough effect in the repeat runs; inconclusive = weak or mixed curves; inactive = no such curve, though single readings can be large; an effect the other way counts as inactive or inconclusive.

Assay [1] in a line: qHTS assay to identify small molecule agonists of the RXR signaling pathway - cell viability counter screen (AID 1159529). Also: series mostly up to about 77 µM; nearly all actives have a fitted effect of over 50% in size. An outline of the steps:
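CellTiter-Glo luminescence gave viability in the wells also read for beta-lactamase. Cells (RXR-alpha-UAS-bla HEK 293T, 2% charcoal-stripped FBS medium) had 5 hr plating, then 16 hr compound exposure at 37 C; tetraoctyl ammonium bromide served as positive control.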
(In general: Quantitative high-throughput screening tests each substance at several concentrations.)

Assay [2] in a line: qHTS assay to identify small molecule antagonists of the retinoid acid receptor (RAR) signaling pathway - cell viability counter screen (AID 1159551). Also: nearly all actives have a fitted effect of over 35% in size. The essentials: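 C3RL4 cells were seeded overnight at 37 C, then treated with compounds plus 1 uM (final) retinol for 6 h at 37 C. Viability was read as ATP by CellTiter-Glo luminescence after 30 min at room temperature.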
A short description of assay [3]: qHTS assay to identify small molecule antagonists of the retinoic acid receptor (RAR) signaling pathway (AID 1159552; also: nearly all actives have a fitted effect of over 50% in size). An outline of the steps: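 Luminescent RARE reporter read-out in C3RL4 cells: 6 hr co-treatment at 37 C of test compounds with retinol at 1 uM final. Cells plated overnight beforehand; luciferase reagent incubated 30 min at room temperature before reading.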

The nature of assay [4]: qHTS assay to identify small molecule agonists of the retinoic acid receptor (RAR) signaling pathway (AID 1159553). An outline of the steps:
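C3RL4 cells carrying a RARE luciferase reporter were plated overnight at 37 C, then exposed to compounds in DMSO for 6 hr at 37 C and 5% CO2. Luminescence was read 30 min after luciferase reagent addition at room temperature.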

Assay [5] is described as follows: qHTS assay to identify small molecule antagonists of the estrogen related receptor (ERR) signaling pathway from Tox21 library - cell viability counter screen (AID 1224834). Also: nearly all actives have a fitted effect of over 30% in size. Also: potency is read from the fitted curve at half-maximal effect. An outline of the steps: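 ERR reporter cells were plated 6 h before compound addition, then exposed to test compounds in DMSO for 17.5 h at 37 C. Viability was read as CellTiter-Fluor fluorescence after a 30-minute incubation at 37 C.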

The target in assay [6] is Luciferin 4-monooxygenase (Photinus pyralis) (UniProt P08659). As to the kind of experiment: qHTS assay to identify small molecule inhibitors of firefly luciferase (AID 1224835). Also: series mostly up to about 120 µM; nearly all actives have a fitted effect of over 25% in size. An outline of the steps:
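Inhibition of purified Photinus luciferase is measured by luminescence. Substrate levels (D-luciferin, ATP) sit at their KM values. Each compound is tested in a concentration series.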

The nature of assay [7]: qHTS assay to identify small molecule agonists of the constitutive androstane receptor (CAR) signaling pathway - cell viability counter screen (AID 1224836). Also: nearly all actives have a fitted effect of over 45% in size. Also: potency is read from the fitted curve at half-maximal effect. An outline of the steps:
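Cell viability multiplexed with the CAR agonist screen: CellTiter-Fluor fluorescence after 23 hr at 37 C. HepG2-CYP2B6-hCAR cells got compounds at 15 concentrations with PK11195 at 0.75 uM final.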

Assay [8] in a line: qHTS assay to identify small molecule antagonists of the constitutive androstane receptor (CAR) signaling pathway - cell viability counter screen (AID 1224837). Also: nearly all actives have a fitted effect of over 45% in size. Also: potency is read from the fitted curve at half-maximal effect. The essentials:
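HepG2 cells stably expressing hCAR and a CYP2B6-2.2kb reporter were plated and pre-incubated 4 hr at 37 C/5% CO2, then given compounds at 15 concentrations plus 50 nM CITCO (final). After 23 hr, viability was read by CellTiter-Fluor fluorescence.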

The nature of assay [9]: qHTS assay to identify small molecule antagonists of the estrogen related receptor signaling pathway with the pleiotropic PPARgamma coactivator (PGC) from Tox21 10K library - cell viability counter screen (AID 1224840; active = well fitted cell-killing curve with a large enough effect in the repeat runs, not every such curve was filed as active; also: nearly all actives have a fitted effect of over 40% in size; also: potency is read from the fitted curve at half-maximal effect). The essentials: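 PGC/ERR cells were seeded at 2,000 cells/well and left 6 hours at 37 C/5% CO2 before pin-tool addition of compounds in DMSO. After 17.5 hours at 37 C, CellTiter-Fluor was added and fluorescence read 30 minutes later.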

In assay [10] the target is Thyrotropin receptor (Homo sapiens) (UniProt P16473). As to the kind of experiment: qHTS assay to identify small molecule agonists of the thyroid stimulating hormone receptor (TSHR) signaling pathway (AID 1224843; calls by dose curve; also: nearly all actives have a fitted effect of over 45% in size; also: potency is read from the fitted curve at half-maximal effect). The essentials:
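HEK293 cells stably bearing the thyrotropin receptor were plated at 800 cells/well and challenged with compound (30 min, RT). Accumulated cAMP was quantified via cAMP-d2 competing for cryptate-tagged antibody.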

In assay [11] the target is Nuclear receptor subfamily 1 group I member 3 (Homo sapiens) (UniProt Q14994). As to the kind of experiment: qHTS assay to identify small molecule agonists of the constitutive androstane receptor (CAR) signaling pathway (AID 1224839).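 Also: HepG2 cells stably carrying human CAR and a CYP2B6 luciferase reporter; series mostly up to about 92 µM; nearly all actives have a fitted effect of over 15% in size.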 The essentials: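 Luminescent ONE-Glo read-out after 24 hr, 37 C exposure of double-stable HepG2-CYP2B6-hCAR reporter cells to a 15-point compound series, in the presence of 0.75 uM PK11195 (final).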

The target is the same in assay [12]. As to the kind of experiment: qHTS assay to identify small molecule antagonists of the constitutive androstane receptor (CAR) signaling pathway (AID 1224838). Also: nearly all actives have a fitted effect of over 40% in size. An outline of the steps:
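HepG2 cells stably co-transfected with hCAR and a CYP2B6-2.2kb luciferase reporter were seeded 4 h before compound addition at 15 concentrations. Cells were stimulated with 50 nM CITCO (final) for 24 h at 37 C; luciferase luminescence was then read.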

The nature of assay [13]: qHTS assay to identify small molecule antagonists of the estrogen related receptor signaling pathway with the pleiotropic PPARgamma coactivator (PGC) from Tox21 10K library (AID 1224841; call rule not given here; also: series mostly up to about 92 µM; actives are mostly falling curves and most rising ones were filed inactive; nearly all actives have a fitted effect of over 50% in size). The essentials: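 PGC/ERR reporter cells were seeded at 2,000 cells/well and held 6 hours at 37 C/5% CO2 before pin-tool addition of compounds in DMSO. After 18 hours at 37 C, One-Glo was added and luminescence read after 30 minutes at room temperature.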

A short description of assay [14]: qHTS assay to identify small molecule antagonists of the estrogen related receptor (ERR) signaling pathway - cell viability counter screen (AID 1224818).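 Also: series mostly up to about 46 µM; viability measured after 17.5 h of compound exposure.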 The essentials: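 ERR reporter cells plated 6 h at 37 C/5% CO2, then compounds in DMSO pin-transferred and incubated 17.5 h at 37 C. Viability read as CellTiter-Fluor fluorescence after 30 min at 37 C.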
Assay [15] is described as follows: qHTS assay to identify small molecule antagonists of the estrogen related receptor signaling pathway with the pleiotropic PPARgamma coactivator (PGC) cell viability counter screen (AID 1224822; also: series mostly up to about 46 µM). The essentials:
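PGC/ERR cells were seeded at 2,000 cells/well, rested 6 h at 37 C/5% CO2, then given compounds in DMSO by pin tool and incubated 17.5 h at 37 C. Viability came from CellTiter-Fluor fluorescence after 30 min.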

Assay [16] is described as follows: qHTS assay to identify small molecule agonists of the estrogen related receptor signaling pathway with the pleiotropic PPARgamma coactivator (PGC) from Tox21 10K library (AID 1224842). Also: nearly all actives have a fitted effect of over 15% in size. The essentials:
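Luminescence from One-Glo (30 min, room temperature) measured after PGC/ERR cells had 18 h at 37 C with pinned compound (23 nL in DMSO). Cells had been seeded at 2,000 per well and pre-incubated 6 h.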

Sequence of Nuclear receptor subfamily 1 group I member 3 (Homo sapiens) (Q14994 whole entry, looked up): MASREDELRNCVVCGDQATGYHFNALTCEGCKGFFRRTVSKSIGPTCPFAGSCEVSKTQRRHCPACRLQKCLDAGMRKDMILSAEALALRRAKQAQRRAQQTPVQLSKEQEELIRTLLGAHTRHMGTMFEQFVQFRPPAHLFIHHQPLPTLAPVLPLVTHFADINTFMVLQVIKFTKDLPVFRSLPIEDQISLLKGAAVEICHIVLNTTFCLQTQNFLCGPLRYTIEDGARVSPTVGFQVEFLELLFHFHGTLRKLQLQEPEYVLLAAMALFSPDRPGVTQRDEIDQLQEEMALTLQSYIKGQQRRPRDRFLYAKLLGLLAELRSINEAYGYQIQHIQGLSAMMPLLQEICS
Sequence of Luciferin 4-monooxygenase (Photinus pyralis) (P08659 whole entry, looked up): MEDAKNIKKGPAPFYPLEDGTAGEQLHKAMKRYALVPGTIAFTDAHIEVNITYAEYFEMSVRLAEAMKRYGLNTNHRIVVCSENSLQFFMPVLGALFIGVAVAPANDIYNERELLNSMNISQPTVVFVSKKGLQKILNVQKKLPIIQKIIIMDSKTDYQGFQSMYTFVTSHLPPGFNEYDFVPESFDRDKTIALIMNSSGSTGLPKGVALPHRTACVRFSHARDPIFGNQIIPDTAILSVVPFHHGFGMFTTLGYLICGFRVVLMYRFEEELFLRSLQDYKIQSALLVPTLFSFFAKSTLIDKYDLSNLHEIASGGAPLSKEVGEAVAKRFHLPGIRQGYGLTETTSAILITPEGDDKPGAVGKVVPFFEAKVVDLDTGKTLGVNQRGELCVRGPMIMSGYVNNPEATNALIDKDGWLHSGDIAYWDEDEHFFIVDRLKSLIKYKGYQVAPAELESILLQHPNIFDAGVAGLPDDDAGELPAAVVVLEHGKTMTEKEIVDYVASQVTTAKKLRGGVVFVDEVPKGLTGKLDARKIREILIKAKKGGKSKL
Sequence of Thyrotropin receptor (Homo sapiens) (P16473 whole entry, looked up): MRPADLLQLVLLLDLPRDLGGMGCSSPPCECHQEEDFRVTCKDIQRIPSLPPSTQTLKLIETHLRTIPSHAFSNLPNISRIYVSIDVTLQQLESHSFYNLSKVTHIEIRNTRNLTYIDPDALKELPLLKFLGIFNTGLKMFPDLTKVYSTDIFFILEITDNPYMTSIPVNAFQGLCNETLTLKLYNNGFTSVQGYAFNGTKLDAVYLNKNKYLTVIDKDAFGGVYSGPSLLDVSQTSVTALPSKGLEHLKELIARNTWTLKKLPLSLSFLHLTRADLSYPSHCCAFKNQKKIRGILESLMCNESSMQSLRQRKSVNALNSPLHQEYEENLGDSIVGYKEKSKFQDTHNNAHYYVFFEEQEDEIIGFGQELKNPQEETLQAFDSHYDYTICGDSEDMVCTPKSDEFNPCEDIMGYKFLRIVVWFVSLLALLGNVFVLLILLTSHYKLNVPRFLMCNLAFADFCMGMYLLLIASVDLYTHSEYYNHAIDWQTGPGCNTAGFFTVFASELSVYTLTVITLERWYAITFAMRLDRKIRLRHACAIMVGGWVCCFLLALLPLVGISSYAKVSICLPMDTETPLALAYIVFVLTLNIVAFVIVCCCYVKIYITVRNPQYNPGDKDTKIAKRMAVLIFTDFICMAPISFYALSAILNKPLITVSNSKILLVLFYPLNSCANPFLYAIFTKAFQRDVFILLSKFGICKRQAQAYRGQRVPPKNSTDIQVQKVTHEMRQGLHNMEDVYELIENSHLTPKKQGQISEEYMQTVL

For the compound `CCCCCCCCO[C@@H]1O[C@H](CO)[C@@H](O)[C@H](O)[C@H]1O`, the Potency result in [1], in assay [2], in assay [3], in assay [4], in assay [5] and in assay [6] was “inactive” throughout. The Potency result in [7], in [8], in assay [9] and in assay [10] was “inactive” in each case.

For `CN(C)CCN(Cc1ccsc1)c1ccccn1`, the Potency result in [1], in assay [2], in assay [3], in assay [4], in assay [5] and in assay [6] was “inactive” in each case. The Potency result in [7], in assay [8], in [11] and in [9] was “inactive” in each case.

With `C[Si](C)(CCCN)O[Si](C)(C)CCCN`, the Potency entry in [1], in [2], in [3], in assay [4], in assay [5] and in [6] was “inactive” throughout. Also, the Potency entry in assay [7], in [8], in assay [12], in assay [11], in [9] and in assay [13] was “inactive” throughout. Besides, the Potency result in [10] was “inactive”.

On to `C[N+](C)(C)CCOC(=O)CCC(=O)OCC[N+](C)(C)C`, for which the Potency entry in [1], in assay [2], in assay [3], in [4], in assay [5] and in assay [6] was “inactive” in each case. Also, the Potency result in [8], in assay [9] and in assay [10] was “inactive” in each case. For the same compound, the compound was called inactive in assay [14] and in [15].

Regarding `O=C(O)c1ccc(S(=O)(=O)O)cc1C(=O)O`, the Potency entry in assay [1], in assay [2], in assay [3], in assay [4], in assay [5] and in assay [6] was “inactive” throughout. Besides, the Potency result in assay [7], in assay [8], in assay [12], in [11], in assay [9] and in assay [16] was “inactive” in each case. The Potency result in assay [10] is “inactive”.

Consider `C=CC1CC2C=CC1C2` (stereo not drawn), for which the Potency entry in assay [1], in assay [2], in [3], in assay [4], in assay [5] and in [6] was “inactive” each time. Further, the Potency result in assay [7], in assay [8], in assay [12], in [11] and in [9] was “inactive” each time.

As for `CCOC(=O)C1=C[C@]2(CC)CCCN3CCc4c(n1c1ccccc41)[C@@H]32`, the Potency entry in assay [1], in assay [2], in [3], in assay [4], in [6] and in assay [7] was “inactive” in each case. For the same compound, the Potency result in assay [8], in assay [12] and in [9] was “inactive” throughout. For the same compound, the compound was classed as inactive in assay [14] and in assay [15]. For the same compound, in assay [10], the Potency is 18.8 µM (active).

Consider `CCOc1ccc(N=Nc2ccc(/C=C/c3ccc(N=Nc4ccc(OCC)cc4)cc3S(=O)(=O)O)c(S(=O)(=O)O)c2)cc1`, for which the Potency entry in [1], in [2], in assay [3], in assay [4], in [6] and in assay [10] was “inactive” each time. Further, the Potency in [5] is 24 µM (active); in assay [7], 24 µM (active); in assay [8] it was 21.4 µM (active); in assay [9] it was 47.8 µM (active).

For `CC(=O)OC[C@H]1O[C@@H](n2ncc(=O)[nH]c2=O)[C@H](OC(C)=O)[C@@H]1OC(C)=O`, the Potency result in assay [1], in [2], in assay [3], in assay [4], in [5] and in assay [6] was “inactive” throughout. The Potency result in assay [7], in [8], in [12], in assay [11], in assay [9] and in assay [10] was “inactive” each time.

In the case of `C[C@@H]1C[C@H]2[C@@H]3CCC4=CC(=O)C=C[C@]4(C)[C@@]3(F)[C@@H](O)C[C@]2(C)[C@@]1(O)C(=O)COC(=O)c1ccncc1`, the Potency entry in [1], in [2], in assay [3], in [4], in assay [5] and in assay [6] was “inactive” each time. Further, the Potency entry in [7], in assay [8], in assay [12], in assay [9] and in assay [10] was “inactive” each time.
